Records with an inconclusive call do not appear. A call without a number means that no potency is given here. Calls of active or inactive are those of the source. The call rests on the fitted dose curve; in most records, active means well fitted inhibition curve with a large enough effect; inconclusive means small, poorly fitted or top-dose-only effect; inactive means flat fitted curve, though single readings scatter.

This passage reports Potency results from PubChem BioAssay (NCATS).

Sequence of Calcium and integrin-binding protein 1 (Homo sapiens) (Q99828 whole entry, looked up): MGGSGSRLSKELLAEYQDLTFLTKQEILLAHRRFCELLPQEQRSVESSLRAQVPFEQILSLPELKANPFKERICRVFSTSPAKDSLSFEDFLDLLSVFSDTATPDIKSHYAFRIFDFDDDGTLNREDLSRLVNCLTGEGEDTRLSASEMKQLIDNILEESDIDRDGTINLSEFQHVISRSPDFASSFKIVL

The assay addresses Calcium and integrin-binding protein 1 (Homo sapiens) (UniProt Q99828). Description: Primary qHTS for Identification of Calcium Integrin Binding Protein 1 (CIB1) Competitor (AID 1508620).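 Further: GST tagged CIB1 binding a fluorescein labelled alphaIIb integrin peptide tracer; top concentration of the series differs between compounds.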 The conditions noted are these: CIB1-GST / FITC-alphaIIb peptide fluorescence polarization; series mostly up to 114 µM. In outline: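 CIB1-GST (1 uM final) and compound incubated 15 min at room temperature before adding FITC-alphaIIb peptide tracer (100 nM final). Competition for binding read by fluorescence polarization (ex 480, em 540) after another 15 min at room temperature.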
Background: Quantitative high-throughput screening tests each substance at several concentrations.
Turning to `Nc1ccc(-c2ccc(NC(=O)c3cccs3)cn2)cc1`, the Potency entry is “inactive”.
The result for `O=C(c1ccc2c(c1)ncn2-c1ccc(Cl)cc1)N1CCCCC1` reads “inactive”.
As to `COc1cc(O)c(C(CC(=O)N2CCCC(C#N)C2)c2ccc3c(c2)OCO3)c(OC)c1` (centres undefined), the Potency result is “inactive”.
The result for `COC(=O)c1ccc(OC(C)=O)c2ncccc12` reads “inactive”; that for `Cc1cc(NS(=O)(=O)c2cc3c(cc2F)NC(=O)CC3)ccc1Cl`, “inactive”; that for `Cc1cc2c(s1)c1cnn(Cc3ccc(C(C)C)cc3)c(=O)c1n2C`, “inactive”.
Take `CCOC(=O)c1c(CNCc2ccccc2F)c2sc(C)cc2n1C`: the Potency entry was “inactive”.
Then `N#Cc1nc(Nc2cccc(F)c2)nc(NC2CCCC2)n1`, with “inactive”; and `CC(=O)c1ccc(N2CCN(S(=O)(=O)c3ccc4c(c3)oc(=O)n4C)CC2)cc1`, with “inactive”; and `COc1ccc(C2Nc3ccccc3C(=O)N2Cc2ccncc2)cc1COc1c(C)cc(NC(C)=O)cc1C` (centres undefined), with “inactive”.
For `CCN(Cc1cccs1)c1ncnc2ccc(-c3ccc4c(c3)OCO4)cc12`, the Potency entry is “inactive”.
Turning to `Cc1occc1-c1ccc2ncnc(NCCc3cnc[nH]3)c2c1`, the Potency entry is “inactive”.
The result for `CC(=O)N1CCN(c2ccc(NCc3ccco3)cc2)CC1` reads “inactive”.
In the case of `Cc1ccc(OCCn2c(CCNC(=O)c3cccc(C(F)(F)F)c3)nc3ccccc32)cc1`, the Potency entry is “inactive”.
`COc1ccc(S(=O)(=O)NC2CCN(C#N)CC2)cc1`: the Potency entry is “inactive”.
With `CCOC(=O)c1cccc(-n2cnc(/C=C3\NC(=O)N(CC(=O)O)C3=O)c2)c1`, the Potency entry was “inactive”.
The result for `CCN(Cc1ccccc1)c1ccc(Br)cn1` reads “inactive”.
With `C=Cc1cc(F)c(S(=O)(=O)N2CCN(S(=O)(=O)c3ccc4c(c3)OCCO4)CC2)cc1F`, the Potency result was “inactive”.
Consider `N#CN1CCC(NS(=O)(=O)c2cccc(C(F)(F)F)c2)CC1`, for which the Potency entry was “inactive”.
As for `O=C(OCC#CCSc1nnc(-c2ccc3ccccc3c2)o1)c1ccc(F)cc1`, the Potency entry was “inactive”.
For `N#Cc1ccc(C[C@H](C(=O)O)N2C(=O)c3ccc(C(=O)O)cc3C2=O)cc1`, the Potency entry is “inactive”.
On to `Cc1ccnc(NC(=S)N2CCN(c3cccc(C(F)(F)F)n3)CC2)c1`, for which the Potency entry was “inactive”.
On to `O=c1c2ccc([N+](=O)[O-])cc2nc2sc(Nc3ccc4c(c3)CCC4)nn12`, for which the Potency result was “inactive”.
Regarding `COc1ccc(C(=O)N(Cc2ccco2)Cc2cccs2)c(O)c1`, the Potency result was “inactive”.
On to `Nc1cccc(-c2ccc(NC(=O)c3cccs3)cn2)c1`, for which the Potency result is “inactive”.
As for `O=C(O)c1ccc(O)c2ncc(N3CCCCC3)cc12`, the Potency result was “inactive”.
For the compound `CN(CC1CCCO1)c1ncnc2ccc(-c3ccc4c(c3)OCO4)cc12` (centres undefined), the Potency entry is “inactive”.
The result for `COc1ccc(CC(=O)Nc2ccc(S(=O)(=O)Nc3cc(C)on3)cc2)cc1OC` reads “inactive”; that for `Nc1cccc(S(=O)(=O)N2CCN(S(=O)(=O)c3c(F)cccc3F)CC2)c1`, “inactive”.
As to `O=S(=O)(c1ccc2c(c1)OCCO2)N1CCN(S(=O)(=O)c2ccc3c(c2)OCCO3)CC1`, the Potency result was “inactive”.
For `Cc1cc(NS(=O)(=O)c2cc3c(cc2N[C@@H](C)CO)NC(=O)CC3)ccc1F`, the Potency result was “inactive”.
For `Cc1cc2c(s1)c1cnn(Cc3ccc(C(F)(F)F)cc3)c(=O)c1n2C`, the Potency result was “inactive”.
Turning to `COc1ccc(CN(Cc2ccccc2)C(=O)c2ccccc2N)cc1COc1ccc(NC(C)=O)cc1`, the Potency entry was “inactive”.
Take `CC(=O)c1ccc(N2CCN(S(=O)(=O)c3ccc4c(c3)CCCC(=O)N4)CC2)cc1`: the Potency result is “inactive”.
Turning to `CC(=O)Nc1sc2c(c1-c1cc3ccccc3s1)CCNC2`, the Potency result was “inactive”.
Regarding `Cc1nc2ccccn2c1C(O)(c1ccccc1)c1ccccc1`, the Potency result is “inactive”.
On to `Cc1cc(N[S+](=O)([O-])c2ccc(NC(=O)Cc3cccc(Cl)c3Cl)cc2)no1`, for which the Potency entry is “inactive”.
With `O=[N+]([O-])c1ccccc1S(=O)(=O)Nc1cccc2cccnc12`, the Potency result was “inactive”.
The result for `Cc1ccc(S(=O)(=O)NC(N)=NCCC[C@@H](N)C(=O)Nc2cc(C(F)(F)F)ccc2Cl)cc1` reads “inactive”.
